From PubChem BioAssay AID1851 (National Center for Advancing Translational Sciences (NCATS), 2009) come the findings set out here.

SMILES strings stand for the structures. Screen size: about 16,000 compounds; about 5,700 (36%) were called active. Another 24% or so got no clear call; they are omitted. This is one part of the list. Unmarked numbers belong to inactive results. Calls come from the whole dose curve; as a rule, active = well fitted curve in the direction sought with a large enough effect; inconclusive = small, poorly fitted or top-dose-only effect, or effect the other way; inactive = no such curve, though single readings can be large or run the other way.
% is set by controls: 0 for no effect and ±100 for the full control effect.

The target in this experiment is Cytochrome P450 1A2 (Homo sapiens) (UniProt P05177). The experiment in a line: Cytochrome panel assay with activity outcomes. As to conditions: recombinant CYP, pro-luciferin dealkylation, luminescence, p450-cyp1a2; series mostly up to 57.1 µM; activity, negative = inhibition: at the top concentration.
Cytochrome P450 1A2 (Homo sapiens), sequence (P05177 whole entry, looked up): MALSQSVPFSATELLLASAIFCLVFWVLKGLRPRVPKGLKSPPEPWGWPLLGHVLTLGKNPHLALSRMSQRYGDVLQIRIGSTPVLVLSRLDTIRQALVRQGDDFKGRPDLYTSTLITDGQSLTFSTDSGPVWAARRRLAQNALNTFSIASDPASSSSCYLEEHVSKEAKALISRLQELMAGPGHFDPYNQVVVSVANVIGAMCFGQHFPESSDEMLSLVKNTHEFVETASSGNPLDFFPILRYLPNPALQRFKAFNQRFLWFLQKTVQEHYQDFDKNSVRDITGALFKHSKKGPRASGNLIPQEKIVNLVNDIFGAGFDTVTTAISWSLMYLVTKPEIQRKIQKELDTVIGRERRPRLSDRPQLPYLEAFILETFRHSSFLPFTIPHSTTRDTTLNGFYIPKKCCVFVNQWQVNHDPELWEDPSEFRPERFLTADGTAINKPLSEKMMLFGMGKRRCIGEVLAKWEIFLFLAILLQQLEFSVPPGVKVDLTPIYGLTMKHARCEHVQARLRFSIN
As for `COCCn1c(=O)c(-c2cccc(C#N)c2)nc2cnc(N3CCNCC3)nc21`, the half-maximal activity concentration (AC50) is 10 µM (active).
Take `CN(CC(=O)N1CCN(c2ccccc2)CC1)S(=O)(=O)c1cnc[nH]1`: the “activity, negative = inhibition” value is -17.9%.
Take `CCOC(=O)CCN1C(=O)[C@H]2[C@H]3[C@H](O)[C@H](O)C/C(=N/OCC(C)C)[C@H]3CC[C@@H]2C1=O`: the activity, negative = inhibition was -11.8% [at 11.4 µM].
In the case of `COCC(=O)N1CCC[C@@]2(CCN(Cc3ccccc3)C2)C1`, the “activity, negative = inhibition” value is -20.7%.
Still for that read-out and setting: then `CCOC(OCC)P(=O)(O)CCCNCc1ccc(Cl)c(Cl)c1`, with -38%.
`C=C(C)COc1ccc2c(c1)CCC1C2CC[C@]2(C)C(=O)/C(=N/O)CC12` (stereo partly specified): the activity, negative = inhibition is -13.8% [at 11.4 µM].
The same measure, in the same setting: next, `CO[C@@H]1COC(=O)C/C=C\[C@@H](C)COC(=O)[C@H](COCc2ccccc2)NC(=O)C/C=C\[C@H]1C`: -7.1% [at 11.4 µM].
As for `COC(=O)CNC(=O)/C=C/c1ccc(OC)cc1`, the AC50 was 12.6 µM (active).
`Oc1ccc(-c2[nH]ncc2-c2ccc(Cl)cc2)c(O)c1`: the AC50 was 1.58 µM (active).
The same measure, in the same setting: then `COc1ccc(NC(=O)COC(=O)c2c(-c3ccccc3)noc2C)cc1`, with 12.6 µM (active).
Turning to `CC(=O)NCCNc1ncncc1-c1ccccc1C(F)(F)F`, the “activity, negative = inhibition” value was -19.2%.
As to `Cc1nc2c(C#N)c(C)[nH]n2c(=O)c1Cc1ccccc1`, the “activity, negative = inhibition” value is -11.3%.
The same measure, in the same setting: next, `COC(=O)C(CCSC)NC(=O)c1cccc([N+](=O)[O-])c1` (stereo unspecified): -27.1%.
Turning to `Cc1ccc(-c2nnn(CC(=O)N(c3ccccc3)C(C(=O)NCC3CCCO3)c3ccc(Cl)cc3)n2)cc1` (stereo unspecified), the “activity, negative = inhibition” value was 9.48%.
For `CCC[C@@H]1C[C@@]1(CCC)C(NC(=O)c1ccccc1)c1cccc(Cl)c1` (stereo partly specified), the “activity, negative = inhibition” value was -9.7%.
With `C/C(=N\Nc1nc(N)cc(Cl)n1)c1cccc([N+](=O)[O-])c1`, the AC50 is 11.2 µM (active).
Consider `COC(=O)c1ccc(Oc2cc(C)nc(-n3nc(C)cc3C)n2)cc1`, for which the AC50 is 8.91 µM (active).
Regarding `Cc1ccc(S(=O)(=O)NC(CC(C)C)C(=O)Oc2ccc3c4c(c(=O)oc3c2)CCC4)cc1` (stereo unspecified), the AC50 was 3.98 µM (active).
With `COCCn1c(=O)c(-c2cccc(F)c2)nc2cncnc21`, the AC50 was 2 µM (active).
Turning to `N#Cc1cccc(-c2nc(NCc3cccs3)c3ccccc3n2)c1`, the AC50 was 0.316 µM (active).
On the same count and under the same terms, then `COc1ccc(CCNC(=O)c2ccc3c(=O)n(Cc4ccco4)c(=S)[nH]c3c2)cc1OC`, with 25.1 µM (active).
Take `COC(=O)c1sc2ncccc2c1OCc1c(Cl)cccc1Cl`: the concentration at half-maximal activity (AC50) was 0.158 µM (active).
As to `COC(=O)c1cnn(C(=O)c2cc(OC)ccc2Br)c1N`, the AC50 is 28.2 µM (active).
For `Cc1noc(C)c1C(=O)N1CCC2(CCN(Cc3ccccc3)CC2)CC1`, the “activity, negative = inhibition” value is -5.81%.
As to `COc1cccc([C@@H]2Oc3ccc(OC)cc3/C(=N/O[C@@H](C)CN3CCCc4nc(C)c(C)cc43)[C@@H]2O)c1`, the activity, negative = inhibition was 2.03% [at 11.4 µM].
With `COCCOC(=O)C1=C(C)NC(=O)N(C(C)=O)C1c1ccc(Cl)cc1` (stereo unspecified), the “activity, negative = inhibition” value was -20.4%.
On to `CC(C)n1nnnc1-c1cc(Cl)cc(Cl)c1`, for which the AC50 was 8.91 µM (active).
Take `COc1ccc(N(CC(=O)N/N=C/c2cccs2)S(=O)(=O)c2ccc(OC)c(OC)c2)cc1`: the “activity, negative = inhibition” value was 1.39%.
As to `CC(=O)OC[C@@H]1O[C@H](CCO/N=C(\C)CCN2CCc3nc(-c4ccccc4)c(-c4ccccc4)cc3C2)C=C[C@@H]1OC(C)=O`, the activity, negative = inhibition is 1.24% [at 11.4 µM].
In the case of `COc1cc(C(=O)Nc2nc3ccc4nc(C)sc4c3s2)cc(OC)c1OC`, the “activity, negative = inhibition” value is -2.02%.
On to `CCCS(=O)(=O)N1CCCC(C(=O)NCCCOC(C)C)C1` (stereo unspecified), for which the “activity, negative = inhibition” value was 15.7%.
As to `CN(C)CCCNc1ncnc2nc[nH]c12`, the activity, negative = inhibition is -16.6% [at 11.4 µM].
Consider `COc1ccccc1CN1CCC2(CC1)CCN(C(=O)c1cccn1C)CC2`, for which the “activity, negative = inhibition” value is -12.2%.
The same measure, in the same setting: next, `O=C(O)[C@H](Cc1ccc(O)c([N+](=O)[O-])c1)N1C(=O)c2ccccc2C1=O`: -17.9% [at 2.29 µM].
Take `CCc1sc(N(C(=O)Cc2ccccc2)c2cccc(F)c2)nc1-c1ccc(C)cc1`: the “activity, negative = inhibition” value was -5.51%.
Take `CN1CCc2c(c3ccccc3n2C)C1`: the AC50 is 12.6 µM (active).
The same measure, in the same setting: then `CC(=O)Nc1ccnc(-c2cccnc2)n1`, with 2.51 µM (active).
For `CC(C)NC(=O)N1CCC2(CC1)CCN(S(C)(=O)=O)CC2`, the “activity, negative = inhibition” value is -8.96%.
Still for that read-out and setting: next, `C[C@H](Nc1ncnc2sc3c(c12)CCC3)C(=O)O`: -17.4%.
Take `CC(=O)c1sc(NC(=O)C(C)C)nc1C`: the concentration at half-maximal activity (AC50) was 10 µM (active).
In the case of `Cc1cc(N)n(-c2ccc3ccccc3c2)n1`, the AC50 is 2 µM (active).
As to `Cn1c(=O)c2c(nc(C(=N)SCC(=O)O)n2C)n(C)c1=O`, the AC50 was 1.26 µM (active).
As for `CC(=O)Nc1ccc(Sc2ncccc2C(=O)Nc2ccc(F)cc2)cn1`, the “activity, negative = inhibition” value was 4.19%.
As to `CCCOc1ccc(Cn2c(C)nc([N+](=O)[O-])c2SCC(O)COC)cc1[N+](=O)[O-]` (stereo unspecified), the “activity, negative = inhibition” value is -20.4%.
Turning to `Cn1c(=O)c2[nH]c(CCC(=O)O)nc2n(C)c1=O`, the “activity, negative = inhibition” value is -3.23% [at 11.4 µM].
For the compound `Nc1cc(Cl)ccc1Oc1ccc(Cl)cc1`, the AC50 was 0.398 µM (active).
In the case of `CCC(C#CCN1CCCCC1)(CC)OCCC#N`, the “activity, negative = inhibition” value was -28.1%.
Same read-out and setting: next, `COC(=O)C/C=C\[C@@H](C)[C@@H](/C=N\O[C@@H](C)c1cc(-c2c(C)cc(C)cc2C)no1)OC`: -3.54% [at 11.4 µM].
On to `N#CCCn1c(=O)c(-c2cccs2)nc2cnc(Nc3ccccc3)nc21`, for which the concentration at half-maximal activity (AC50) was 5.01 µM (active).
On to `O=C1CN(c2nc(-c3ccccc3)c3cc(Br)ccc3n2)c2ccccc2N1`, for which the AC50 was 2.51 µM (active).
With `CC(C)OC(=O)C(CC(=O)O)N1CCOCC1` (stereo unspecified), the “activity, negative = inhibition” value was 1.7%.
For `c1nc(NCCN2CCOCC2)c2cc(-c3ccoc3)ccc2n1`, the AC50 was 12.6 µM (active).
On to `O=C(O)/C(=C\c1ccc(O)cc1)c1cccc2ccccc12`, for which the “activity, negative = inhibition” value was -10.8% [at 11.4 µM].
For `CCN1C(=O)C=CC1=O`, the “activity, negative = inhibition” value was -11.1%.
On the same count and under the same terms, then `COc1cccc(CNC(=O)C2CCN(S(=O)(=O)N3CCCCC3)CC2)c1`, with -8.64%.
In the case of `NC1=NC(=O)/C(=C/c2cccs2)S1`, the AC50 was 1.41 µM (active).
As for `CC1(C)CC(=O)C2=C(C1)Nc1cc3c(cc1C2c1ccc(F)cc1)OCO3` (stereo unspecified), the concentration at half-maximal activity (AC50) is 6.31 µM (active).
Consider `CCCCOc1ccc(C(=O)N/C(=C\c2cccc([N+](=O)[O-])c2)C(=O)OCCC)cc1`, for which the “activity, negative = inhibition” value is -18.3%.
Same read-out and setting: then `Cc1ccc(S(=O)(=O)/N=C2/NC(=O)/C(=C/c3cccnc3)S2)cc1`, with -6.98%.
On the same count and under the same terms, next, `COc1ccc(NC(=O)N2CC3(CCN(C(=O)c4cccn4C)CC3)C2)cc1`: -1.16%; `O=C(CNC(=O)c1ccc([N+](=O)[O-])cc1)c1ccccc1`: -9.2%; `COc1ccc(/C=C2\CCCC3C2=NN(C(=O)c2ccco2)C3c2ccc(OC)c(OC)c2)cc1OC` (stereo unspecified): -17.7%.
The same measure, in the same setting: then `Cc1cccc(CN2CCN(CC(=O)O)C2=O)c1`, with 9.94%; and `CC[C@@]12CCCN3CCc4c(n(c5ccccc45)C(=O)C1)[C@H]32`, with -9.85% [at 2.29 µM].
Turning to `Cc1ccnc(N)c1`, the “activity, negative = inhibition” value is -19.7%.
Regarding `C[C@@H]1CCC[C@H](C)N1NC(=O)c1ccc(Cl)c(S(N)(=O)=O)c1`, the activity, negative = inhibition is -0.756% [at 25.6 µM].
Regarding `O=C(NCCN1CCN(Cc2ccccc2)CC1)C1CC(=O)N(C2CCCC2)C1` (stereo unspecified), the “activity, negative = inhibition” value is -4.83%.
Take `O=C1Nc2ccccc2C(O)(C(=O)NCc2ccc3c(c2)OCO3)N1c1ccc(Cl)c(Cl)c1` (stereo unspecified): the “activity, negative = inhibition” value is 25%.
`CCOC(=O)C1CCCN(c2ncnc3c2cnn3-c2ccc(Cl)cc2)C1` (stereo unspecified): the AC50 was 8.91 µM (active).
As for `FC(F)(F)c1nnc2c(Sc3ccc(Cl)cc3)nc3ccccc3n12`, the AC50 is 0.1 µM (active).
Turning to `CO[C@H]1COC(=O)C/C=C\[C@H](C)[C@@H](NS(=O)(=O)c2ccc(C)cc2)COC(=O)CCC[C@@H]1C`, the “activity, negative = inhibition” value was 1.16% [at 11.4 µM].
In the case of `CNc1cc(CS(=O)c2ccccc2)nc(-c2ccccc2)n1` (stereo unspecified), the AC50 is 14.1 µM (active).
For the compound `CCOc1cccc(/C(O)=C2/C(=O)C(=O)N(Cc3ccco3)C2c2ccncc2)c1` (stereo unspecified), the AC50 is 25.1 µM (active).
For the compound `COC(=O)N1CCC2(CC1)CN(C(=O)Nc1cccc(F)c1)C2`, the “activity, negative = inhibition” value is -2.39%.
With `N#Cc1cccc(-c2cncnc2NCc2cccnc2)c1`, the AC50 was 5.01 µM (active).
On the same count and under the same terms, next, `CN(C)C(=O)c1ccc(-c2nccc(NCc3cccnc3)n2)cc1`: 15.8 µM (active).
With `CCCOc1ccc(C(=O)CCNc2ccc(C)c(Cl)c2)cc1`, the concentration at half-maximal activity (AC50) is 0.891 µM (active).
In the case of `COc1ccccc1OCCCOc1ccc([N+](=O)[O-])cc1Cl`, the AC50 was 2 µM (active).
As to `COc1cccc(C(CC(=O)Nc2cccc3ccccc23)NC(=O)c2ccccc2)c1` (stereo unspecified), the “activity, negative = inhibition” value is -7.28%.
For `CN(C)C(=O)c1ccc(-c2ccc3ncnc(N(C)C)c3c2)cc1`, the half-maximal activity concentration (AC50) was 20 µM (active).
With `Cc1cccc(OCCn2c(S(=O)(=O)O)nc3ccccc32)c1`, the “activity, negative = inhibition” value was -12.6%.
Regarding `CC1CCN(C(=O)c2ccc(COc3ccccc3Cl)o2)CC1`, the AC50 was 3.16 µM (active).
As for `COCCNC(=O)c1cn(Cc2c(F)cccc2Cl)nn1`, the “activity, negative = inhibition” value was 0.621%.
Consider `CC(C)C(C(=O)O)N1C(=O)/C(=C/C=C/c2ccco2)SC1=S` (stereo unspecified), for which the “activity, negative = inhibition” value was -22%.
Same read-out and setting: then `CC(=O)Nc1ccc(Nc2ncnc3c2cnn3-c2ccccc2)cc1`, with -19%.
Consider `CCCSc1cc(N2CCCC2)nc(-c2ccccc2)n1`, for which the AC50 was 0.631 µM (active).
For the compound `CN(C)[C@H]1C(=O)C(C(=O)NCN2CCCC2)=C(O)[C@]2(O)C(=O)C3=C(O)c4c(O)cccc4[C@@](C)(O)[C@H]3C[C@@H]12`, the “activity, negative = inhibition” value is -13.9% [at 25.6 µM].
On to `CC12CCC(C(=O)Nc3cccc4ccccc34)(C1Br)C2(C)C` (stereo unspecified), for which the AC50 is 22.4 µM (active).
On to `CCOc1ccccc1NC(=O)C1=C(C)NC(=O)NC1c1cccc(OC)c1OC` (stereo unspecified), for which the “activity, negative = inhibition” value is -19.4%.
Consider `CCC(C)NS(=O)(=O)c1ccc(OCC(=O)NCC2CCCO2)cc1` (stereo unspecified), for which the “activity, negative = inhibition” value is 18.2%.
Take `CCCCOc1ccccc1C1CC(=O)NC2=C1C(=O)CCC2` (stereo unspecified): the “activity, negative = inhibition” value was -21.7%.
Turning to `C#CCSc1nc(Cc2ccc(Cl)cc2)nc2ccccc12`, the concentration at half-maximal activity (AC50) was 1.26 µM (active).
On the same count and under the same terms, then `CCC(=O)NNc1cc(=O)c2c(=O)n(C)c(=O)n(C)c2[nH]1`, with 2.82 µM (active).
Take `COc1ccc(C(=O)N2CCC3(CCCN(Cc4cc(C(F)(F)F)cc(C(F)(F)F)c4)C3)CC2)cc1`: the “activity, negative = inhibition” value was 11.6%.
Same read-out and setting: next, `Cc1c(CCC(C)C)c(-n2ccnc2C)n2c(nc3ccccc32)c1C#N`: -25.4%.
`N=c1ccn2c(n1)O[C@H]1[C@@H](OP(=O)(O)O)[C@H](CO)O[C@H]12`: the activity, negative = inhibition was -3.14% [at 2.29 µM].
